# What was measured:
# Details in all cases: concentration: 1 μM, replicates: in singlicate; n = 1
# [1] = tested on: T1, ERK1
# T1 construct: gene MAPK3
# [2] = tested on: T2, ERK2
# T2 construct: gene MAPK1
# [3] = tested on: T3, ERK3
# T3 construct: gene MAPK6
# [4] = tested on: T4, ERK4
# T4 construct: gene MAPK4
# [5] = tested on: T5, ERK5
# T5 construct: gene MAPK7
# [6] = tested on: T6, ERK8
# T6 construct: gene MAPK15
# [7] = tested on: ERN1
# [8] = tested on: T7, FAK
# T7 construct: gene PTK2
# [9] = tested on: FER
# [10] = tested on: FES
# [11] = tested on: FGFR1
# [12] = tested on: FGFR2
# [13] = tested on: FGFR3
# [14] = tested on: FGFR4
# [15] = tested on: FGR
# [16] = tested on: FLT1
# [17] = tested on: FLT3-autoinhibited
# [18] = tested on: FLT3
# [19] = tested on: FLT4
# [20] = tested on: FRK
# 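Also: KINOMEscan kinase panel screen.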
Compound,%Inh [1] [%],%Inh [2] [%],%Inh [3] [%],%Inh [4] [%],%Inh [5] [%],%Inh [6] [%],%Inh [7] [%],%Inh [8] [%],%Inh [9] [%],%Inh [10] [%],%Inh [11] [%],%Inh [12] [%],%Inh [13] [%],%Inh [14] [%],%Inh [15] [%],%Inh [16] [%],%Inh [17] [%],%Inh [18] [%],%Inh [19] [%],%Inh [20] [%]
NCCC(NC(=O)c1cc(Br)c(-c2ccnc3[nH]ccc23)s1)c1ccccc1.O=C(O)C(F)(F)F.O=C(O)C(F)(F)F (centres unmarked) [GSK1307810],4,0,7,0,0,33,22,9,3,0,73,74,45,36,13,73,25,88,39,22
O=C(Nc1n[nH]c2cc(-c3cccs3)ccc12)C1CC1 [SB-731284],0,0,0,0,0,85,29,0,0,0,18,0,0,0,0,0,65,59,18,0
Cc1nn2c(=O)cc(N3CCO[C@H](C)C3)nc2n1Cc1cccc(Cl)c1Cl [GSK2373693],0,0,0,19,0,26,0,0,8,0,6,12,12,63,6,33,13,0,18,5
COc1cc(Nc2nccc(N3CCC(NC(=O)Nc4ccc5c(c4)OCO5)C3)n2)cc(OC)c1OC (centres unmarked) [GSK1379766],0,0,0,0,0,0,0,0,11,0,0,0,0,0,4,26,8,65,16,0
Nc1ncnc2scc(-c3ccc(NC(=O)Cc4cc(F)ccc4F)cc3)c12.O=C(O)C(F)(F)F [SB-731254-M],0,0,0,11,28,0,34,4,4,0,28,100,0,9,23,90.7,89,94.1,61,0
O=C1NC(=O)C(c2ccccc2Cl)=C1Nc1cccc(Cl)c1 [SB-342409],10,0,68,17,0,61,26,10,0,0,0,4,16,94.1,22,11,0,0,0,15
CCn1c(-c2nonc2N)nc2c(-c3ccccc3)ncc(OCCCN)c21.O=C(O)C(F)(F)F.O=C(O)C(F)(F)F [GSK260205],0,0,0,0,0,0,11,0,10,0,30,0,0,0,38,37,0,12,43,5
COC(=O)Nc1nc2cc(Oc3ccc(NC(=O)Nc4cccc(SC)c4)cc3)ccc2[nH]1.Cl [GW697999],0,0,0,8,0,55,0,0,13,0,11,5,0,0,47,98.9,22,99.3,86,48
COc1cc(Nc2nccc(N3CCC(NS(=O)(=O)c4ccc(NC(C)=O)cc4)CC3)n2)cc(OC)c1OC [GSK1379825],0,0,83,0,0,29,0,0,6,48,17,71,59,69,50,53,73,92,71,35
CN1CCN(Cc2ccc(NC(=O)Nc3ccc(N(C)c4ccnc(Nc5ccc(CS(C)(=O)=O)cc5)n4)cc3)cc2)CC1.Cl [GW827654],0,0,0,0,0,78,58,46,45,21,5,23,9,0,49,99.8,95.2,99.8,100,84

# From publication PMC5540273 (PLoS ONE, 2017)
